Screening data as filed in PubChem.
PostGolgi ctrl – growth inhibition of yeast control strain, primary screen, counter-screen for post-Golgi transport modulator project; AID 738, 2007; 98,000 compounds, 5% hits; inhibition, % at 10 µM; efflux-deficient yeast background strain, growth absorbance A615, 16 h
PostGolgi yeast – phenotypic screen on post-Golgi transport, primary screen | inhibition, % at 10 µM | 98,000 compounds, 0.9% hits | AID 739, 2007 | post-Golgi transport phenotypic cell assay;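 further: yeast cells grown in 1536-well plates; yeast grown about 18 h at 30C before absorbance read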
CYP2C9 act – human CYP2C9 activators, primary screen, biochemical, luminescence; activation factor at 5 µM; 96,000 compounds, 1.4% hits; Cytochrome P450 2C9 (Homo sapiens), P11712; recombinant CYP2C9, luciferin-H conversion; stronger effect = higher value; factor 1 = untreated enzyme, 0 = blocked; AID 1024, 2008;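 active means activation factor of 2 or more for CYP2C9 at a 5 µM dose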
CYP2C19 inhib – blockers of cytochrome P450 2C19 activity – biochemical, luminescence, ADME assay, primary screen | AID 778, 2007 | 96,000 compounds, 21% hits | CYP2C19 Supersomes, luciferin-H EGE luminescence, 30 min | P33261 | inhibition, % at 5 µM;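 active means CYP2C19 inhibition above a set limit at 5 µM in the primary screen, cut at about 50% in these data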
Target sequence (P33261 whole entry, looked up): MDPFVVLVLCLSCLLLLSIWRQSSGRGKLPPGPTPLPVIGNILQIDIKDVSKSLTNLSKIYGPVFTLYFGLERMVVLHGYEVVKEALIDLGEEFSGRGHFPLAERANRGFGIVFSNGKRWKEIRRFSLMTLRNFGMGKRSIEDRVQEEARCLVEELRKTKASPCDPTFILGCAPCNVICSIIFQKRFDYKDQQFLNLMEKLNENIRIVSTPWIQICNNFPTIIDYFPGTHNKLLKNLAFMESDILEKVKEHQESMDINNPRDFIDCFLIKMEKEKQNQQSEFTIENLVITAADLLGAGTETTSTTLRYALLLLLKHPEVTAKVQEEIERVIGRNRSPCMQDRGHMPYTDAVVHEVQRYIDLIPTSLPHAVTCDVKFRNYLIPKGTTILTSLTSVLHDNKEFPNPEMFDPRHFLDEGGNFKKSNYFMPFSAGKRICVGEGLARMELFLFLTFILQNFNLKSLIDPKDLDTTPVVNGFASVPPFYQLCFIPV
CYP2C9 inh – blockers of cytochrome P450 2C9 activity – biochemical, luminescence, ADME assay, primary screen | P11712 | CYP2C9 Supersomes, luciferin-H conversion | inhibition, % at 5 µM | 96,000 compounds, 20% hits | AID 777, 2007;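 active means blocking of liver enzyme CYP2C9 beyond about 50% at 5 µM, limit read from the data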
CYP2C19 activ – human CYP2C19 activators, primary screen, biochemical, luminescence; 96,000 tested, under 10 active; activation factor at 5 µM; recombinant CYP2C19, luciferin-H EGE luminescence; stronger effect = higher value; 0 = fully inhibited enzyme, 1 = untreated enzyme; Cytochrome P450 2C19 (Homo sapiens), P33261;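 active means activation factor of at least 2 at 5 µM in the primary screen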
Hits are given with their value; . = inactive. Only some compounds are listed: those with a hit (about 32% of all), similar ones and a draw of the others. Unless noted, no stated cut-off is given here; in the data, active means inhibition above about 30%; inactive means the rest.

SMILES | PostGolgi ctrl | PostGolgi yeast | CYP2C9 act | CYP2C19 inhib | CYP2C9 inh | CYP2C19 activ
O=C(c1cc(S(=O)(=O)N2CCCCC2)c(Cl)cc1N1CCOCC1)N1CCOCC1 | . | . | . | . | . | .
Nc1nc(CN2CCN(c3ccccc3)CC2)nc(N2CCCc3ccccc32)n1 | . | . | . | 62.3 | 59.7 | .
O=C(CN1C(=O)C2C3C=CC(C3)C2C1=O)NCCc1ccccc1 (stereo unspecified) | . | . | . | . | . | .
Cc1ccnc(NS(=O)(=O)c2ccc(Oc3ccccc3)cc2)c1 | . | . | . | 67 | . | .
CCOc1ccc2nc(SCC(=O)NC3CCS(=O)(=O)C3)[nH]c2c1 (stereo unspecified) | . | . | . | . | . | .
Cc1ccc(NC(=O)c2cccc(OCc3c(C)noc3C)c2)c(C)c1 | . | . | . | 81.1 | 88.5 | .
C[C@H](NC(=O)Nc1ccc2c(c1)OCCO2)C(=O)O | . | . | . | . | . | .
O=C(CCC(=O)NC1CCCCCC1)Nc1nnc(C(F)(F)F)s1 | . | . | . | . | 66.0 | .
CCN(Cc1ccccc1)S(=O)(=O)c1ccc2oc(C(=O)O)c(C)c2c1 | . | . | . | . | 98.5 | .
Cc1ccc(C)c(S(=O)(=O)N2C(=S)NC(=O)C2CC(C)C)c1 (stereo unspecified) | . | . | . | . | 79.7 | .
CCOC(=O)c1c(C)oc2c(CN3CCN(C)CC3)c(Br)c(OC)c(O)c12 | . | . | . | . | . | .
C/C(=N\NC(=S)Nc1cccc(C)c1)c1ccccc1 | 33 | . | . | . | . | .
CCCCNC(=O)Cc1coc2ccc3ccccc3c12 | . | . | 3.1 | 64 | . | .
CCOc1cc(C2C(C#N)=C(N)OC3CCCC(=O)C32)ccc1OCCN1CCOCC1 (stereo unspecified) | . | . | . | . | . | .
COCCCNC(=O)c1ccc(Cn2c(=O)c3ccccc3n(Cc3ccccc3C)c2=O)cc1 | . | . | . | 78 | 80 | .
COC(=O)CSc1snnc1-c1ccc(F)cc1 | . | . | . | 66 | . | .
Cc1c(=O)n(OCc2ccccc2)c2ccccc2[n+]1[O-] | . | . | . | 69 | . | .
Cc1ccnc2c(N3C(=O)C4C5C=CC(C5)C4C3=O)cccc12 (stereo unspecified) | . | . | . | . | . | .
CC1CCN(C(=S)NC2CCCCC2)CC1 | . | . | . | 70 | . | .
O=C(CSc1nnc2c(n1)[nH]c1ccccc12)Nc1ccc2c(c1)OCO2 | . | . | . | . | 64.3 | .
Cc1ccc2c(CC(=O)Nc3nc(C)cs3)coc2c1 | . | . | . | . | . | .
CC1CN(C(=O)CSc2nnc(-c3ccncc3)n2-c2ccccc2)CC(C)O1 (stereo unspecified) | . | . | . | 76.1 | . | .
CCOC(=O)N1CCN(Cc2ccccn2)CC1 | . | . | . | . | . | .
Cc1nn(Cc2ccc([N+](=O)[O-])cc2)c(=O)n1-c1cccc(F)c1 | . | . | . | . | . | .
CCOC(=O)c1[nH]c(COC(=O)c2ccccc2NC(=O)c2ccco2)c(C(=O)OCC)c1C | . | . | . | . | 88 | .
SMILES | PostGolgi ctrl | PostGolgi yeast | CYP2C9 act | CYP2C19 inhib | CYP2C9 inh | CYP2C19 activ
Cc1cccc(N2C(=O)C(Cl)=C(Nc3c(C)n(C)n(-c4ccccc4)c3=O)C2=O)c1C | . | . | . | . | . | .
C=CCN1C(=O)/C(=C2/Sc3ccccc3N2C)SC1=Nc1c(C)n[nH]c1C | . | . | . | . | . | .
COC(=O)C1=C(C)NC(C)=C(C(=O)OC)C1c1ccccn1 | . | . | . | . | 83 | .
O=S(=O)(Cc1ccccc1)N1CCCCCC1 | . | . | . | 66.0 | . | .
CCCC(=O)Nc1ccc2oc(-c3ccc(OC)c(Br)c3)nc2c1 | . | . | . | . | . | .
O=C(COC(=O)c1cccc(Oc2ccccc2)c1)NCc1ccco1 | . | . | . | . | . | .
O=C(CSc1nc(-c2cccs2)cc(C(F)(F)F)n1)NCc1ccco1 | . | . | . | 62 | 79 | .
O=C(NCCNC(=O)c1cc(OCC(F)(F)F)ccc1OCC(F)(F)F)Nc1cccc(C(F)(F)F)c1 | . | . | . | . | 66.8 | .
CC1=CCC2C(=O)N(c3ccc(C)c(Br)c3)C(=O)C2C1 (stereo unspecified) | . | . | . | . | . | .
Cc1ccc(C(=O)CSc2nc3cc(S(=O)(=O)N4CCOCC4)ccc3o2)cc1 | 38.5 | . | . | . | 82.4 | .
CCN(CC)CCN(C(=O)Cn1nnc(-c2ccc(OC)c(OC)c2)n1)C(C(=O)NC1CCCC1)c1ccc(F)cc1 (stereo unspecified) | . | . | . | . | . | .
CCN(CC)C(=O)c1ccc(NS(=O)(=O)c2ccccc2)cc1 | . | . | . | 82 | 77 | .
COc1ccc(OC)c(NC(=O)CSc2nnc(CNc3ccc(C)cc3C)o2)c1 | . | . | . | 81 | . | .
CCOC(=O)c1ccc(NC(=O)CCC(=O)OC)cc1 | 30 | . | . | . | . | .
Cc1c(C#N)c2ncn(Cc3ccccc3)c(=O)c2n1-c1ccccc1 | . | . | . | . | 63 | .
Cn1c(=O)c2c(nc(CN3CCC(C(N)=O)CC3)n2Cc2c(F)cccc2Cl)n(C)c1=O | . | . | . | . | . | .
COCCCn1c(SCc2cc(=O)[nH]c3ccccc23)nnc1-c1ccco1 | . | . | . | . | . | .
COc1cccc(NC(=O)CCN2CCN(C)CC2)c1 | . | . | . | . | . | .
Nc1c(S(=O)(=O)c2cccc(Cl)c2)c2nc3ccccc3nc2n1/N=C/c1ccc(O)c(O)c1 | . | . | . | . | . | .
c1cc(Nc2ncnc3sccc23)cc(-c2nnc3n2CCCCC3)c1 | . | . | . | . | . | .
CCn1c(SCC(=O)c2ccc(Cl)cc2)nnc1C(C)C | . | . | . | 77 | . | .
Cc1scc(C(=O)NCc2ccco2)c1-c1ccccc1 | . | . | . | 61 | . | .
OCCN1CCN(Cc2cccc(Oc3ccc(Cl)cc3)c2)CC1 | 44 | . | . | . | . | .
COC(=O)c1ccccc1NC(=O)C1CCN(C(=O)c2ccc(OC)cc2)CC1 | . | . | . | 50 | . | .
CCC(C)NS(=O)(=O)c1ccc(NC(=O)c2c(-c3ccccc3)noc2C)cc1 (stereo unspecified) | . | . | . | 86 | 62 | .
COc1cccc(C2=NOC(C(=O)Nc3ccc(C(C)=O)cc3)C2)c1 (stereo unspecified) | . | . | . | . | . | .
COC(=O)c1cc2oc(C)cc2n1CC(=O)Nc1ccc(OC)c(OC)c1OC | . | . | . | 59.3 | 63.1 | .
O=C(CSc1ncnc2nc[nH]c12)N1CCN(c2ccc(Cl)cc2)CC1 | . | . | . | . | . | .
O=C1CC(=O)N(CCc2ccc(F)cc2)C(=O)N1 | . | . | . | . | . | .
